# Results: PubChem BioAssay (Tox21)
# Values without a mark were called inactive. Inconclusive results are not listed. Entries that show only a call come without a potency. The source made the active and inactive calls. Unless noted, calls follow the shape of the dose curve; as a rule, active = well fitted curve in the direction sought with a large enough effect in the repeat runs; inconclusive = weak or mixed curves; inactive = no such curve, though single readings can be large; an effect the other way counts as inactive or inconclusive.
# Tests used:
# [1] = qHTS assay for small molecule agonists of the p53 signaling pathway (AID 651631; calls by dose curve; also: nearly all actives have a fitted effect of over 15% in size; also: potency is read from the fitted curve at half-maximal effect)
# Summary of the method: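 Agonist mode screen using a stably integrated beta-lactamase gene under p53 response elements in HCT-116 cells. Compound exposure lasts 16 h at 37 °C; fluorescence intensity is measured following 2 h FRET substrate loading.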
# [2] = qHTS assay for small molecules that induce genotoxicity in human embryonic kidney cells expressing luciferase-tagged ATAD5 (AID 651632); also: nearly all actives have a fitted effect of over 15% in size; also: potency is read from the fitted curve at half-maximal effect
# Summary of the method: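 A rise in luciferase signal from ATAD5-tagged HEK293T cells marks genetic stress. Cells were exposed to compounds for 16 hr at 37C, 5% CO2, then luciferase was quantified after a 30 min room-temperature incubation with Amplite.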
# [3] = qHTS assay for small molecule agonists of the p53 signaling pathway - cell viability (AID 651633; calls by dose curve;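 also: p53RE-bla HCT reporter cells with a stable beta-lactamase p53 reporter; series mostly up to about 83 µM; nearly all actives have a fitted effect of over 30% in size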)
# Summary of the method: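 p53RE-bla cells were treated with compound for 16 hours at 37 C. Cytotoxicity was then measured as CellTiter-Glo luminescence after 30 min at room temperature.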
# [4] = qHTS assay for small molecule disruptors of the mitochondrial membrane potential - cell viability (AID 720634; calls by dose curve;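 also: human HepG2 liver cancer cells; series mostly up to about 83 µM; nearly all actives have a fitted effect of over 20% in size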)
# Summary of the method: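 Cytotoxicity was quantified from ATP content by CellTiter-Glo luminescence in the same wells as the MMP dye read-out. HepG2 (2,000 cells/well) were plated overnight and exposed to compounds for 1 hr at 37 C.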
# [5] = qHTS assay for small molecule disruptors of the mitochondrial membrane potential (AID 720635)
# Summary of the method: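 HepG2 cells exposed to compound 1 hr at 37C, then Mito-MPS dye 30 min. Ratio read of aggregate (540/590 nm) versus monomer (490/535 nm) fluorescence.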
# [6] = qHTS assay to test for compound auto fluorescence at 590 nm (red) in HepG2 cells (AID 720674)
# Summary of the method: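 Fluorescence at 590 nm emission following 540 nm excitation was recorded from HepG2 wells one hour after compound transfer, with DMSO-only wells as vehicle and Rose Bengal sodium equivalency as the scale.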
# [7] = qHTS assay to test for compound auto fluorescence at 535 nm (green) in HepG2 cells (AID 720675)
# [8] = qHTS assay to test for compound auto fluorescence at 460 nm (blue) in HEK293 cells (AID 720678)
# Summary of the method: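 Triamterene serves as the blue fluorophore standard. Compound signal at 405/460 nm is read in HEK293 wells (2,000 cells, 10% dialyzed FBS) after overnight treatment at 37C.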
# [9] = qHTS assay to test for compound auto fluorescence at 590 nm (red) in HEK293 cells (AID 720679)
# Summary of the method: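 We plated HEK293 cells in 10% dialyzed FBS medium, let them adhere for 4-5 hr, then added 23 nL compound. Overnight at 37C and 5% CO2 preceded fluorescence measurement at 540/590nm.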
# [10] = qHTS assay to test for compound auto fluorescence at 535 nm (green) in HEK293 cells (AID 720680)
# [11] = qHTS assay to test for compound auto fluorescence at 460 nm (blue) in HEK293 cell free culture (AID 720681)
# Summary of the method: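 Compounds were added to cell-free DMEM with 10% FBS and fluorescence read directly. The blue channel used 405 nm excitation and 460 nm emission, with triamterene as the reference fluorophore.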
# [12] = qHTS assay to test for compound auto fluorescence at 535 nm (green) in HEK293 cell free culture (AID 720682)
# Summary of the method: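 No cells present: wells hold DMEM supplemented with 10% FBS, into which compound or vehicle is pinned. Green emission is then recorded (485 nm excitation, 535 nm emission) and scaled to fluorescein.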
# [13] = qHTS assay to test for compound auto fluorescence at 590 nm (red) in HEK293 cell free culture (AID 720683)
# Summary of the method: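 Cell-free wells of DMEM with 10% FBS received compound, and intrinsic fluorescence was read at excitation/emission 540/590 nm. Values expressed as equivalence to Rose Bengal sodium.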
# [14] = qHTS assay to test for compound auto fluorescence at 590 nm (red) in HepG2 cell free culture (AID 720684)
# Summary of the method: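 Auto fluorescence equivalency versus Rose Bengal sodium, red channel Ex/Em 540/590 nm; compounds in cell-free MEM/10% FBS; DMSO vehicle control.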
# [15] = qHTS assay to test for compound auto fluorescence at 460 nm (blue) in HepG2 cell free culture (AID 720685)
# Summary of the method: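 Cell-free plates of MEM plus 10% FBS received 23 nL compound or DMSO vehicle; blue-channel (405/460 nm) intensity scored against triamterene as reference fluorophore.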
# [16] = qHTS assay to test for compound auto fluorescence at 535 nm (green) in HepG2 cell free culture (AID 720686)
# [17] = qHTS assay to test for compound auto fluorescence at 460 nm (blue) in HepG2 cells (AID 720687)
# Summary of the method: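 HepG2 cells in MEM with 10% FBS, attached overnight at 37 C, were exposed to compound or DMSO for 1 hr at 37 C, 5% CO2. Blue fluorescence was read at 405/460 nm, with triamterene as reference fluorophore.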
# [18] = biological target: Glucocorticoid receptor (Homo sapiens) (UniProt P04150); assay: qHTS assay to identify small molecule agonists of the glucocorticoid receptor (GR) signaling pathway (AID 720691; active = well fitted activation curve with a large enough effect in the signal ratio in the repeat runs, not every such curve was filed as active; the % refers to the signal ratio)
# Summary of the method: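 Agonist-mode qHTS in HeLa cells stably expressing a glucocorticoid-response-element beta-lactamase reporter. Fluorescence intensity read with FRET substrate (2 h, room temperature) after 18 h compound treatment at 37 C.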
# [19] = biological target: Glucocorticoid receptor (Homo sapiens) (UniProt P04150); assay: qHTS assay to identify small molecule antagonists of the glucocorticoid receptor (GR) signaling pathway (AID 720692; active = well fitted inhibition curve with a large enough effect in the signal ratio in the repeat runs, not every such curve was filed as active; the % refers to the signal ratio)
# Summary of the method: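 Inhibition of dexamethasone-driven (5 nM final) beta-lactamase expression was measured in GRE-reporter HeLa cells over 18 h at 37C. Fluorescence was read after 2 h with the B/G FRET substrate at room temperature.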
# [20] = qHTS assay for small molecules that induce genotoxicity in human embryonic kidney cells expressing luciferase-tagged ATAD5 - cell viability (AID 651634; calls by dose curve; also: nearly all actives have a fitted effect of over 25% in size)
# Summary of the method: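 Cytotoxicity counter-readout: after 15.5 hr compound treatment at 37C, live-cell protease activity in ATAD5-luciferase HEK293T cells measured by CellTiter-Fluor fluorescence, 30 min development at 37C.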
# Glucocorticoid receptor (Homo sapiens), sequence (P04150 whole entry, looked up): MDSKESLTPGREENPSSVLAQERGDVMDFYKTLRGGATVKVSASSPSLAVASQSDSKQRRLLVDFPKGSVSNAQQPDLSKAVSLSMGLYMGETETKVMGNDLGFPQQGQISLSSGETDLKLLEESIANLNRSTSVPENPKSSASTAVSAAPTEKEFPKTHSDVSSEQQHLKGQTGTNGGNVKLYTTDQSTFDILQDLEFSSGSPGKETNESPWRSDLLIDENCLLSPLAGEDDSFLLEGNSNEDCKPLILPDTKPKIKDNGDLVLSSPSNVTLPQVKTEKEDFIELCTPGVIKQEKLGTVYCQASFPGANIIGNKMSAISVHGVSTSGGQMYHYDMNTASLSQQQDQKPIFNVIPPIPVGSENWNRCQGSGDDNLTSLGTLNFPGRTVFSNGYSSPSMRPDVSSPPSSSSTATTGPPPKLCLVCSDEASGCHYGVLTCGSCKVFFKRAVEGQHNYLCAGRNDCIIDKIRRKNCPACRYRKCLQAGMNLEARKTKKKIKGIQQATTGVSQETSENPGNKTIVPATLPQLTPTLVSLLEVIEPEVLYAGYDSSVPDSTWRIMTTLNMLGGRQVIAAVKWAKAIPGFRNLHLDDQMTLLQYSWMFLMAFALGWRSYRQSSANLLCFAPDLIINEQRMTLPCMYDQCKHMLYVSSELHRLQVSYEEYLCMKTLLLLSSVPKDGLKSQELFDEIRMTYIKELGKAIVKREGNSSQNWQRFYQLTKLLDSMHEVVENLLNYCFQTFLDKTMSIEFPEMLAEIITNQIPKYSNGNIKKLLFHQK
compound,measurement,setting,value
Cn1c(=O)c2c(ncn2CC(O)CO)n(C)c1=O (stereo not drawn),Potency,[1],inactive
same,Potency,[2],inactive
same,Potency,[3],inactive
same,Potency,[4],inactive
same,Potency,[5],inactive
same,"fluorescence, relative to Rose Bengal",[6],0.442% [at 18.6 µM]
same,"fluorescence, % of fluorescein control",[7],-0.21% [at 18.6 µM]
same,"fluorescence, % of triamterene",[8],-0.206% [at 18.6 µM]
same,"fluorescence, % of fluorescent control",[9],-0.424% [at 18.6 µM]
same,"fluorescence, % of fluorescein",[10],-0.0383% [at 18.6 µM]
same,"fluorescence, % of fluorescent control",[11],-0.0654% [at 18.6 µM]
same,activity change,[12],-0.0177% [at 18.6 µM]
same,"fluorescence, % of fluorescent control",[13],0.293% [at 18.6 µM]
same,"fluorescence, % of Rose Bengal",[14],-0.139% [at 18.6 µM]
same,"fluorescence, % of fluorescent control",[15],-0.106% [at 18.6 µM]
same,"fluorescence, % of fluorescein control",[16],-0.0139% [at 18.6 µM]
same,"fluorescence, % of fluorescent control",[17],-0.0218% [at 18.6 µM]
same,Potency,[18],inactive
CCCCCc1ccc(N)cc1,Potency,[1],inactive
same,Potency,[2],inactive
same,Potency,[3],inactive
same,outcome,[6],inactive
same,outcome,[7],inactive
same,Potency,[8],inactive
same,outcome,[9],inactive
same,outcome,[10],inactive
same,Potency,[11],inactive
same,outcome,[12],inactive
same,outcome,[13],inactive
same,outcome,[14],inactive
same,Potency,[15],inactive
same,outcome,[16],inactive
same,Potency,[17],inactive
CC(=O)OC/C=C/c1ccccc1,Potency,[1],inactive
same,Potency,[2],inactive
same,Potency,[3],inactive
same,Potency,[4],inactive
same,Potency,[5],inactive
same,outcome,[6],inactive
same,outcome,[7],inactive
same,Potency,[8],inactive
same,outcome,[9],inactive
same,outcome,[10],inactive
same,Potency,[11],inactive
same,outcome,[12],inactive
same,outcome,[13],inactive
same,outcome,[14],inactive
same,Potency,[15],inactive
same,outcome,[16],inactive
same,Potency,[17],inactive
same,Potency,[18],inactive
same,Potency,[19],inactive
O=C(O)COC(=O)Cc1ccccc1Nc1c(Cl)cccc1Cl,Potency,[1],inactive
same,Potency,[2],inactive
same,Potency,[3],inactive
same,Potency,[4],inactive
same,"fluorescence, relative to Rose Bengal",[6],0.242% [at 18.6 µM]
same,"fluorescence, % of triamterene",[8],0.0454% [at 18.6 µM]
same,"fluorescence, % of fluorescent control",[9],-0.0045% [at 18.6 µM]
same,"fluorescence, % of fluorescein",[10],0.0784% [at 18.6 µM]
same,"fluorescence, % of fluorescent control",[11],0.0686% [at 18.6 µM]
same,activity change,[12],0.0139% [at 18.6 µM]
same,"fluorescence, % of fluorescent control",[13],-0.172% [at 18.6 µM]
same,"fluorescence, % of Rose Bengal",[14],-0.0238% [at 18.6 µM]
same,"fluorescence, % of fluorescent control",[15],0.0872% [at 18.6 µM]
same,"fluorescence, % of fluorescein control",[16],0.0255% [at 18.6 µM]
same,"fluorescence, % of fluorescent control",[17],0.0219% [at 18.6 µM]
Cc1ccc2c(ccc3ccccc32)c1,Potency,[1],inactive
same,Potency,[2],inactive
same,Potency,[3],inactive
same,Potency,[20],inactive
same,outcome,[6],inactive
same,Potency,[8],inactive
same,outcome,[9],inactive
same,outcome,[10],inactive
same,Potency,[11],inactive
same,outcome,[12],inactive
same,outcome,[13],inactive
same,outcome,[14],inactive
same,Potency,[15],inactive
same,Potency,[17],inactive
CC(CN)CCCN (stereo not drawn),Potency,[1],inactive
same,Potency,[2],inactive
same,Potency,[3],inactive
same,Potency,[4],inactive
same,Potency,[5],inactive
same,outcome,[6],inactive
same,outcome,[7],inactive
same,Potency,[8],inactive
same,outcome,[9],inactive
same,outcome,[10],inactive
same,Potency,[11],inactive
same,outcome,[12],inactive
same,outcome,[13],inactive
same,outcome,[14],inactive
same,Potency,[15],inactive
same,outcome,[16],inactive
same,Potency,[17],inactive
same,Potency,[18],inactive
same,Potency,[19],inactive
CCCOc1ccc2nc(NC(=O)OC)[nH]c2c1,Potency,[1],298 nM (active)
same,Potency,[2],1680 nM (active)
same,Potency,[3],inactive
same,Potency,[4],inactive
same,Potency,[5],inactive
same,outcome,[6],inactive
same,outcome,[7],inactive
same,Potency,[8],inactive
same,outcome,[9],inactive
same,outcome,[10],inactive
same,Potency,[11],inactive
same,outcome,[12],inactive
same,outcome,[13],inactive
same,outcome,[14],inactive
same,Potency,[15],inactive
same,outcome,[16],inactive
same,Potency,[17],inactive
Oc1ccc(C(O)CNCCCCCCNCC(O)c2ccc(O)c(O)c2)cc1O (stereo not drawn),Potency,[1],inactive
same,Potency,[2],inactive
same,Potency,[3],inactive
same,Potency,[20],inactive
same,outcome,[6],inactive
same,Potency,[8],inactive
same,outcome,[9],inactive
same,outcome,[10],inactive
same,Potency,[11],inactive
same,outcome,[12],inactive
same,outcome,[13],inactive
same,outcome,[14],inactive
same,Potency,[15],inactive
same,Potency,[17],inactive
same,Potency,[18],inactive
same,Potency,[19],inactive
C=Cc1c(C)c2cc3[nH]c(cc4nc(cc5nc(cc1[nH]2)C(C)=C5CCC(=O)O)C(CCC(=O)O)=C4C)c(C)c3C=C,Potency,[1],inactive
same,Potency,[2],inactive
same,Potency,[3],inactive
same,Potency,[4],inactive
same,Potency,[5],inactive
same,outcome,[6],inactive
same,outcome,[7],inactive
same,Potency,[8],inactive
same,outcome,[9],inactive
same,outcome,[10],inactive
same,Potency,[11],inactive
same,outcome,[12],inactive
same,outcome,[13],inactive
same,outcome,[14],inactive
same,outcome,[16],inactive
same,Potency,[17],inactive
same,Potency,[18],inactive
same,Potency,[19],inactive
CC(=O)CC(=O)c1ccccc1,Potency,[1],inactive
same,Potency,[2],inactive
same,Potency,[20],inactive
same,Potency,[4],inactive
same,Potency,[5],inactive
same,outcome,[6],inactive
same,outcome,[7],inactive
same,Potency,[8],inactive
same,outcome,[9],inactive
same,outcome,[10],inactive
same,Potency,[11],inactive
same,outcome,[12],inactive
same,outcome,[13],inactive
same,outcome,[14],inactive
same,Potency,[15],inactive
same,outcome,[16],inactive
same,Potency,[17],inactive
same,Potency,[18],inactive
same,Potency,[19],inactive
CCN(CC)C(C)=O,Potency,[1],inactive
same,Potency,[2],inactive
same,Potency,[3],inactive
same,Potency,[4],inactive
same,Potency,[5],inactive
same,outcome,[6],inactive
same,outcome,[7],inactive
same,outcome,[9],inactive
same,outcome,[10],inactive
same,Potency,[11],inactive
same,outcome,[12],inactive
same,outcome,[13],inactive
same,outcome,[14],inactive
same,Potency,[15],inactive
same,outcome,[16],inactive
same,Potency,[17],inactive
COc1ccc(C(C)=O)cc1,Potency,[1],inactive
same,Potency,[2],inactive
same,Potency,[3],inactive
same,Potency,[4],inactive
same,outcome,[6],inactive
same,outcome,[9],inactive
same,outcome,[10],inactive
same,Potency,[11],inactive
same,outcome,[12],inactive
same,outcome,[13],inactive
same,outcome,[14],inactive
same,Potency,[15],inactive
same,outcome,[16],inactive
same,Potency,[17],inactive
NCCCOCCOCCOCCCN,Potency,[1],inactive
same,Potency,[2],inactive
same,Potency,[20],inactive
same,Potency,[4],inactive
same,Potency,[5],inactive
same,outcome,[6],inactive
same,outcome,[7],inactive
same,outcome,[9],inactive
same,outcome,[10],inactive
same,Potency,[11],inactive
same,outcome,[12],inactive
same,outcome,[13],inactive
same,outcome,[14],inactive
same,Potency,[15],inactive
same,Potency,[17],inactive
same,Potency,[18],inactive
CCCCOC(O)CC (stereo not drawn),Potency,[1],inactive
same,Potency,[2],inactive
same,Potency,[20],inactive
same,Potency,[4],inactive
same,Potency,[5],inactive
same,outcome,[6],inactive
same,Potency,[8],inactive
same,outcome,[9],inactive
same,outcome,[10],inactive
same,Potency,[11],inactive
same,outcome,[12],inactive
same,outcome,[13],inactive
same,outcome,[14],inactive
same,outcome,[16],inactive
same,Potency,[17],inactive
same,Potency,[18],inactive
same,Potency,[19],inactive
